Reference: PubChem BioAssay (NCI)
Compounds without any hit were thinned out: in the full panel of roughly 79,000, 15% have a hit. The source made the active and inactive calls. Rule as the data show it: active = growth inhibition above about 70%; inactive = the rest.

Columns and labels:
[1] = NCI Yeast Anticancer Drug Screen. Data for the rad52 strain (AID 147);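 also: 0% = growth of vehicle-treated control cultures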; conditions: S. cerevisiae rad52 mutant growth inhibition, active compounds read high
Summary of the method: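 The repair-mutant yeast strain was incubated with compounds, then growth was read and inhibition derived relative to vehicle.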

[2] = NCI Yeast Anticancer Drug Screen. Data for the wt1 strain (AID 149);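 also: 0% = growth of vehicle-treated wt1 cultures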; conditions: S. cerevisiae wt1 strain (SPY 50644) growth inhibition, active compounds read high
Summary of the method: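 The wt1 strain was treated with compounds, and growth was compared with vehicle-treated cultures to give inhibition.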

[3] = NCI Yeast Anticancer Drug Screen. Data for the rad50EPP+ strain (AID 151);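 also: 0% = growth of vehicle-treated control cultures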; conditions: S. cerevisiae rad50 mutant strain, active compounds read high
Summary of the method: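 Vehicle-normalised growth inhibition; rad50EPP+ yeast strain, altered in DNA damage repair, compound-treated.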

[4] = NCI Yeast Anticancer Drug Screen. Data for the mgt1 strain (AID 153); conditions: S. cerevisiae mgt1 mutant growth inhibition, active compounds read high
Summary of the method: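 Vehicle-normalized growth inhibition is determined in mgt1 yeast, a strain selected for a defined alteration in DNA repair or cell cycle control.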

[5] = NCI Yeast Anticancer Drug Screen. Data for the rad50 strain (AID 155);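 also: 0% = growth of vehicle-only cultures of the same strain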; conditions: S. cerevisiae rad50 strain growth inhibition, active compounds read high
Summary of the method: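 Cells are treated with compound, grown, and their growth is then scored against vehicle-only cultures of the same repair-deficient yeast strain.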

[6] = NCI Yeast Anticancer Drug Screen. Data for the mec2-1 strain (AID 157); conditions: S. cerevisiae mec2-1 strain, active compounds read high
Summary of the method: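 Mutant yeast (mec2-1) grown with compound; growth inhibition relative to vehicle control reported.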

[7] = NCI Yeast Anticancer Drug Screen. Data for the rad14 strain (AID 159);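 also: 0% = growth of vehicle-treated control cultures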; conditions: S. cerevisiae rad14 strain growth inhibition, active compounds read high
Summary of the method: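 Readout: yeast growth inhibition, referenced to vehicle-only cultures. Strain bears a defined alteration in DNA damage repair.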

[8] = NCI Yeast Anticancer Drug Screen. Data for the sgs1 mgt1 strain (AID 161);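 also: 0% = growth of cultures given vehicle only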; conditions: S. cerevisiae sgs1 mgt1 strain, active compounds read high
Summary of the method: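 Yeast cells carrying a defined DNA-repair defect were exposed to test compounds. Growth inhibition was measured relative to vehicle-treated controls.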

[9] = NCI Yeast Anticancer Drug Screen. Data for the CLN2oe strain (AID 163);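 also: 0% = growth of vehicle-only control cultures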; conditions: S. cerevisiae CLN2oe strain, active compounds read high
Summary of the method: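 Compounds are applied to yeast harbouring a defined cell-cycle control change; reduced growth compared with vehicle-treated controls gives the value.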

[10] = NCI Yeast Anticancer Drug Screen. Data for the cln2 rad14 strain (AID 165);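 also: 0% = growth equal to vehicle treated cultures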; conditions: S. cerevisiae cln2 rad14 strain, active compounds read high
Summary of the method: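 Readout is yeast growth inhibition versus vehicle-treated controls, using a strain with cln2 and rad14 alterations exposed to compound.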

[11] = NCI Yeast Anticancer Drug Screen. Data for the bub3 strain (AID 167); conditions: S. cerevisiae bub3 mutant strain, active compounds read high
Summary of the method: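 Part of a panel of yeast mutants defective in DNA damage repair or cell cycle regulation. Each strain is grown with compound, and inhibition is calculated relative to solvent-treated cultures.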

[12] = NCI Yeast Anticancer Drug Screen. Data for the wt2 strain (AID 169);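 also: 0% = growth of vehicle-treated yeast cultures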; conditions: S. cerevisiae wt2 strain growth inhibition, active compounds read high
Summary of the method: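 Against vehicle-treated controls, the growth of yeast exposed to each compound was compared, and the inhibition was recorded.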

[13] = NCI Yeast Anticancer Drug Screen. Data for the mlh1 strain (AID 171);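 also: 0% = growth of vehicle-treated control cultures of the same strain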; conditions: S. cerevisiae mlh1 strain growth inhibition, active compounds read high
Summary of the method: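 Measured: yeast growth. Reference: vehicle-treated controls. Organism: strain with a defined alteration affecting DNA damage repair or cell cycle control, treated with compound.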

[14] = NCI Yeast Anticancer Drug Screen. Data for the sgs1 strain (AID 173);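 also: 0% = growth of vehicle-only control cultures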; conditions: S. cerevisiae sgs1 mutant, active compounds read high
Summary of the method: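 Each compound was added to cultures of the altered yeast strain. Growth was recorded, and inhibition was derived by comparison with vehicle controls.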

[15] = NCI Yeast Anticancer Drug Screen. Data for the mlh1 rad18 strain (AID 175); conditions: S. cerevisiae mlh1 rad18 strain growth inhibition, active compounds read high
Summary of the method: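 Genetically defined yeast (DNA repair-deficient) exposed to compounds; growth inhibition determined relative to vehicle.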

[16] = NCI Yeast Anticancer Drug Screen. Data for the rad18 strain (AID 177); conditions: S. cerevisiae rad18 mutant growth inhibition, active compounds read high
Summary of the method: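 Vehicle-treated cultures served as the baseline for scoring compound-induced growth inhibition in DNA-repair-mutant yeast.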

[17] = at 5.0 µM (retest, dose inferred, filed as 0.5)
[18] = at 50.0 µM (retest, dose inferred, filed as 5.0)

Measured: growth inhibition

O=C1C(=O)c2cccc([N+](=O)[O-])c2-c2ccccc21
active: [1]; at 33.0 µM 99% | [1]; at 100.0 µM 97% | [2]; at 33.0 µM 100% | [2]; at 100.0 µM 98% | [3]; at 33.0 µM 99% | [3]; at 100.0 µM 98% | [4]; at 33.0 µM 99% | [4]; at 100.0 µM 98% | [5]; at 33.0 µM 99% | [5]; [18] 98% | [5]; at 50.0 µM 98.5% | [5]; at 100.0 µM 96% | [6]; at 33.0 µM 99% | [6]; [18] 99% | [6]; at 50.0 µM 99.2% | [6]; at 100.0 µM 97% | [7]; at 33.0 µM 99% | [7]; at 100.0 µM 98% | [8]; [18] 99% | [8]; at 50.0 µM 98.9% | [9]; at 33.0 µM 99% | [9]; at 100.0 µM 98% | [10]; [18] 98% | [10]; at 50.0 µM 97.8% | [11]; at 33.0 µM 99% | [11]; [18] 98% | [11]; at 50.0 µM 98.8% | [11]; at 100.0 µM 99% | [12]; at 33.0 µM 99% | [12]; at 100.0 µM 98% | [13]; at 33.0 µM 99% | [13]; at 100.0 µM 98% | [14]; at 33.0 µM 99% | [14]; at 100.0 µM 96% | [15]; [18] 98% | [15]; at 50.0 µM 98.8% | [16]; at 33.0 µM 99% | [16]; at 100.0 µM 98%
inactive: [1]; at 1.2 µM 6% | [1]; at 3.7 µM -4% | [1]; at 11.0 µM 37% | [2]; at 1.2 µM 2% | [2]; at 3.7 µM 20% | [2]; at 11.0 µM 18% | [3]; at 1.2 µM -2% | [3]; at 3.7 µM -14% | [3]; at 11.0 µM 24% | [4]; at 1.2 µM 2% | [4]; at 3.7 µM -2% | [4]; at 11.0 µM 6% | [5]; at 1.2 µM -78% | [5]; at 3.7 µM -4% | [5]; [17] 19% | [5]; at 11.0 µM 55% | [6]; at 1.2 µM 5% | [6]; at 3.7 µM 9% | [6]; [17] 31% | [6]; at 11.0 µM 10% | [7]; at 1.2 µM 11% | [7]; at 3.7 µM 20% | [7]; at 11.0 µM 62% | [8]; [17] 31% | [9]; at 1.2 µM -6% | [9]; at 3.7 µM -5% | [9]; at 11.0 µM -1% | [10]; [17] 1% | [11]; at 1.2 µM 32% | [11]; at 3.7 µM 35% | [11]; [17] 53% | [11]; at 11.0 µM 47% | [12]; at 1.2 µM 30% | [12]; at 3.7 µM 47% | [12]; at 11.0 µM 66% | [13]; at 1.2 µM -3% | [13]; at 3.7 µM -1% | [13]; at 11.0 µM 3% | [14]; at 1.2 µM 16% | [14]; at 3.7 µM 11% | [14]; at 11.0 µM 35% | [15]; [17] 37% | [16]; at 1.2 µM 1% | [16]; at 3.7 µM 6% | [16]; at 11.0 µM 15%
